IDE exosite FP: insulin-degrading enzyme (human) exo-site inhibition; P14735; purified IDE, FL-6b probe fluorescence polarization; hits give low values; z-score at 20 µM; actives 6.3% (n = 17,000); AID 1259349;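 active = z-score of -3 or lower, meaning strong loss of probe binding signal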;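 also: His-tagged human IDE residues 42-1019 made in E. coli with 30 nM FL-6b probe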
Target sequence (P14735 42-1019 limits assumed): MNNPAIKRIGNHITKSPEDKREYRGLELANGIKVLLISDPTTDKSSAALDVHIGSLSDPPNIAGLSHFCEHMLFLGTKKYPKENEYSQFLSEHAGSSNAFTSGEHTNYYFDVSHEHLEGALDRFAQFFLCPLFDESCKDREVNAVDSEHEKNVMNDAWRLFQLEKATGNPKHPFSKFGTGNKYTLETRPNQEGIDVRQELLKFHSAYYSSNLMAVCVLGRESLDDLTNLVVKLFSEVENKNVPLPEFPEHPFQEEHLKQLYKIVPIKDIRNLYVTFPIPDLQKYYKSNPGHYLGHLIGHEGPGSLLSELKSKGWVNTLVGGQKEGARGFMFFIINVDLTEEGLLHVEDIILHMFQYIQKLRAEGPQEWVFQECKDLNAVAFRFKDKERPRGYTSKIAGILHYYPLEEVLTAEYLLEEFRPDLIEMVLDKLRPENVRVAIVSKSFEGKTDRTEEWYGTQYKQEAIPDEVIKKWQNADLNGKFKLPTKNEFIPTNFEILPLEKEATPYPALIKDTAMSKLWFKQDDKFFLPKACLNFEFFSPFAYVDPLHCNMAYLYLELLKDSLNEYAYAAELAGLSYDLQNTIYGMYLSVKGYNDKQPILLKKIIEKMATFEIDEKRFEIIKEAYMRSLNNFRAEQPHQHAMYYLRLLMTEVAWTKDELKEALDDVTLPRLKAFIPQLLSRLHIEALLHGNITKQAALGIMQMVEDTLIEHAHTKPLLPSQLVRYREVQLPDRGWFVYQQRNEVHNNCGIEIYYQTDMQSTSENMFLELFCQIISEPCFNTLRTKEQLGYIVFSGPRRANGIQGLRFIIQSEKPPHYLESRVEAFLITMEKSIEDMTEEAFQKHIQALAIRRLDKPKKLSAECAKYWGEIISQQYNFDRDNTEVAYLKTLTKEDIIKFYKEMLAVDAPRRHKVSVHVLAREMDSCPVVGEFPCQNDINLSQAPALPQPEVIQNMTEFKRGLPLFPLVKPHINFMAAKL
Numbers stand for hits; - = inactive; ! = a repeat was not active. The full list was thinned out, with hits kept by preference.

SMILES | IDE exosite FP
COc1ccccc1-c1ccc([C@H]2[C@H](C#N)N(C(=O)C3CCC3)[C@H]2CO)cc1 | -8.1
COCC(=O)N1CC(=O)N2[C@H](C1)[C@@H](c1ccc(-c3ccccc3)cc1)[C@@H]2CO | -
COc1ccc(-c2ccc([C@H]3[C@@H](CO)N4CCCCN(C(=O)c5ccc(F)cc5)C[C@H]34)cc2)cc1 | -
O=C(c1cccc(F)c1)N1CCCCN2[C@H](C1)[C@H](c1ccc(/C=C/c3ccccc3)cc1)[C@@H]2CO | -
Cc1ccccc1-c1ccc([C@H]2[C@H](CO)N3C(=O)CN(C(=O)c4ccncc4)C[C@@H]23)cc1 | -7.4
OC[C@@H]1[C@@H](c2ccc(-c3ccccc3F)cc2)[C@@H]2CN(Cc3ccncc3)CCCCN12 | -
OC[C@H]1[C@@H](c2ccc(-c3ccc(F)cc3)cc2)[C@@H]2CN(Cc3ccncc3)CCCCN12 | -
N#Cc1ccc(-c2ccc([C@@H]3[C@H]4CN(C(=O)C5CCC5)CC(=O)N4[C@H]3CO)cc2)cc1 | -
Cc1ccccc1-c1ccc(C2[C@@H]3CN(Cc4cncnc4)C[C@H]2N3)cc1 (stereo not given in full) | -
Cc1cccc(-c2ccc([C@@H]3[C@@H](CO)N4CCCCN(C(=O)c5cccnc5)C[C@H]34)cc2)c1 | -4.3
CO[C@H]1CN(C)C(=O)c2ccc(NC(=O)c3cccc(F)c3)cc2OC[C@@H](C)NC[C@@H]1C | -
CN(C)CC(=O)N1CCCCN2[C@@H](CO)[C@H](c3ccc(/C=C/c4ccccc4)cc3)[C@@H]2C1 | -6.5
CN(C)CC(=O)N1[C@H](C#N)[C@@H](c2ccc(C#CC3CC3)cc2)[C@@H]1CO | -
C/C=C/c1ccc([C@@H]2[C@@H](CO)N(C(=O)NC(C)C)C23CN(Cc2ccc(OC)cc2)C3)cc1 | -
O=C(c1ccc(F)cc1)N1CCCCN2[C@@H](CO)[C@H](c3ccc(/C=C/c4ccccc4)cc3)[C@@H]2C1 | -3.4
O=C(C1CCCCC1)N1CC(=O)N2[C@H](CO)[C@H](c3ccc(-c4cccnc4)cc3)[C@@H]2C1 | -
Cc1noc(C)c1NC(=O)Nc1ccc2c(c1)C(=O)N([C@@H](C)CO)C[C@@H](C)[C@H](CN(C)S(=O)(=O)c1cccs1)OCCCC[C@H](C)O2 | -
CN(C)C(=O)c1cccc(-c2ccc([C@H]3[C@@H](CO)N4CCCCN(C(=O)C5CCC5)C[C@H]34)cc2)c1 | -
COc1ccc(NC(=O)N2C[C@H](O)COC[C@@H]3O[C@@H](CC(=O)NCc4ccncn4)CC[C@H]32)cc1 | -
C/C=C/c1ccc([C@H]2[C@@H](CN(C)C(=O)CC3CC3)N(C(=O)C3CC3)[C@H]2CO)cc1 | -
CO[C@H](CN(C)Cc1ccc2c(c1)OCO2)[C@H](C)CN(C(=O)Nc1ccc(F)cc1)[C@H](C)CO | -
COc1cccc(C#Cc2ccc([C@@H]3[C@@H](CO)N(C(=O)c4ccccn4)[C@H]3C#N)cc2)c1 | -
CN(C)CC(=O)N1CC2(C1)[C@@H](c1ccccc1)[C@@H](CO)N2S(C)(=O)=O | -
CC(C)NC(=O)N[C@@H]1CC[C@@H](CC(=O)NCCCN(C)C)O[C@@H]1CO | -
COc1ccccc1-c1ccc([C@H]2[C@H]3CN(Cc4ccncc4)CCCCN3[C@H]2CO)cc1 | -4.7
SMILES | IDE exosite FP
CN(C)C(=O)c1cccc(-c2ccc(C3[C@@H]4CN(Cc5nccs5)C[C@H]3N4)cc2)c1 (stereo not given in full) | -3.2!
CC(C)C#Cc1ccc([C@@H]2[C@H]3CN(C(=O)c4ccc5c(c4)OCO5)CCCCN3[C@H]2CO)cc1 | -
O=C(CC1CC1)N1CC(=O)N2[C@H](C1)[C@H](c1ccc(C#Cc3cccc(F)c3)cc1)[C@@H]2CO | -
O=C(c1cccc(F)c1)N1CC(=O)N2[C@H](CO)[C@H](c3ccc(-c4ccccc4F)cc3)[C@H]2C1 | -4.76
N#C[C@H]1[C@@H](c2ccc(-c3cccc(F)c3)cc2)[C@@H](CO)N1S(=O)(=O)c1cccc(F)c1 | -
CCCNC(=O)N1C[C@@H](C)[C@H](OC)CN(C)C(=O)c2ccc(NC(=O)CC)cc2OC[C@@H]1C | -
CC(C)C#Cc1ccc([C@H]2[C@@H](CO)N3CCCCN(S(=O)(=O)Cc4ccccc4)C[C@@H]23)cc1 | -
C/C=C/c1ccc2c(c1)O[C@@H](CN(C)C(=O)Nc1ccc(OC)cc1)[C@@H](C)CN([C@@H](C)CO)S2(=O)=O | -
O=C(c1ccncc1)N1CC(=O)N2[C@@H](CO)[C@@H](c3ccc(-c4ccccc4F)cc3)[C@@H]2C1 | -
O=C(CN1CCOCC1)N1CCCCN2[C@@H](CO)[C@H](c3ccc(-c4ccccc4F)cc3)[C@@H]2C1 | -
COc1ccc(-c2cn(CC[C@@H]3CC[C@H](NC(=O)c4cnccn4)[C@@H](CO)O3)nn2)cc1 | -
COCC(=O)N1CC(=O)N2[C@H](C1)[C@H](c1ccc(-c3ccccc3)cc1)[C@@H]2CO | -
O=C(Cc1ccccn1)N1CC(=O)N2[C@H](C1)[C@@H](c1ccc(-c3ccc(F)cc3)cc1)[C@@H]2CO | -
CN1C(=O)c2cc(NC(=O)c3cscn3)ccc2OC[C@H]2O[C@H](CC(=O)N3CCOCC3)CC[C@@H]21 | -
CNC[C@H]1Oc2c(NS(=O)(=O)c3ccc(Cl)cc3)cccc2C(=O)N([C@H](C)CO)C[C@H]1C | -
